# Assay outcomes deposited in PubChem BioAssay by Broad Institute.
# Only some compounds are listed: those with a hit (about 2.7% of all), similar ones and a draw of the others.
# PGC1a acetyl inh: inhibitors of PGC1a acetylation signal, primary screen, cell-based, U2OS, AlphaScreen, inhibitor mode; AlphaScreen anti-acetyl-lysine; with virally co-expressed GCN5 acetyltransferase; inhibition, % at 15.6 µM; actives 0.17% (n = 350,000);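 active = every replicate shows inhibition of at least 40%; inconclusive = mean inhibition at least 40% but some replicate below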;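 note: 0% = neutral control wells and 100% = positive control wells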
# EWS-Fli block: EWS/Fli-driven NR0B1 reporter inhibitors, primary screen, A673 cells, NR0B1 luciferase, luminescence, MLPCN library | actives 0.67% (n = 350,000) | inhibition, % at 12.6 µM | viability-normalised | AID 651661, 2012;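 active = mean inhibition of at least 50% after viability correction, with every replicate also passing that limit; inconclusive = mean reaches 50% but only one of two replicates passes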;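 note: firefly luciferase signal divided by Alamar Blue viability fluorescence both relative to DMSO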
# GSIS activator: GLuc luminescence reporter in INS-1E cells, primary screen for activators of glucose-dependent secretion of insulin; INS-1E GLuc reporter insulin secretion, 2-3 h; activation, % at 16.6 µM; actives 0.61% (n = 370,000); AID 743287, 2014;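 active = lowest replicate activation of at least 40%, so every replicate reaches that level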;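 note: 0% = median of neutral control wells and 100% = median of IBMX positive control wells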
# HIV Env fusion: inhibitors of HIV-1 Env-driven cell-cell fusion, primary screen, HeLa-JRFL effector, CEM21 target cells, luciferase | inhibition, % at 12.3 µM | actives 1.1% (n = 360,000);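 active = mean replicate inhibition score of at least 50 and every replicate individually at or above 50; inconclusive = only one of the two criteria met; inactive = mean below 50 and not all replicates reaching 50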;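 note: 0% = plate neutral controls and 100% = maraviroc near 300 nM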
# PAX8 reporter: inhibitors of PAX8-driven TPO luciferase reporter, primary screen, RMG-I cells, single concentration | SteadyGlo, 24 h | inhibition, % at 12.6 µM | actives 1.2% (n = 360,000) | AID 652154, 2013;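 active = mean replicate inhibition at least 60% with every replicate also reaching 60%; inconclusive = only one of the two criteria is met; inactive = mean below 60% and not all replicates reaching 60%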;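 note: luciferase light reporting Pax8 driven TPO promoter activity; plate controls were median of neutral control wells for no effect and mitoxantrone controls for full effect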
# CFTR F508del cor: F508del CFTR correction, initial screen, CFBE line, single point; CFBE cells, YFP halide quenching; stimulated with forskolin plus potentiator P3; % fluorescence drop versus neutral controls; actives 0.36% (n = 350,000); activity (quench increase), % at 7.58 µM;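 active = mean added fluorescence quench of at least 8% versus neutral control, with both replicates also reaching 8%; inconclusive = only one of the mean or replicate conditions met; inactive = mean below 8% and not both replicates reaching 8%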;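 note: cells transiently co-express mutant CFTR-F508del with the halide-sensitive YFP; corrector assay measuring rescue of mutant channel to the surface after 24 h compound exposure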
# The depositor's hits bear a star; i = inactive; ? = inconclusive; nt = no result shown; ! = not confirmed by another sample; [ ] = another dose, or the depositor's remark.
SMILES,PGC1a acetyl inh,EWS-Fli block,GSIS activator,HIV Env fusion,PAX8 reporter,CFTR F508del cor
C/C=C/c1ccc2c(c1)O[C@@H](CN(C)C(=O)Nc1cccc(F)c1)[C@H](C)CN([C@H](C)CO)S2(=O)=O,1,-2,-17,nt,13,8.5*
CC(=O)c1c(C)[nH]c(C(=O)OCC(=O)NCCc2ccc(Cl)cc2)c1C,-28,nt,-28,nt,nt,nt
Nc1ncc([N+](=O)[O-])c(N2CCCCCC2)n1,53*,-14,18,52,-39,-1
COCC(=O)N(C)C[C@H]1Oc2cc(C3=CCCC3)ccc2S(=O)(=O)N([C@@H](C)CO)C[C@H]1C,6,-1,4,-6[16.7 µM],2,1
COc1ccccc1NC(C)=O,-13,nt,nt,nt,nt,nt
O=C(Nc1ccccc1Cc1ccccc1)c1ccccc1NS(=O)(=O)c1ccc(Cl)s1,nt,nt,-23,67*,71*,nt
NCc1csc(Nc2ccc(C(=O)c3ccccc3)cc2)n1,0,52*,23,-91,34,1
CS(=O)(=O)N1CC2(C1)[C@H](c1ccccc1)[C@@H](CO)N2Cc1ccccn1,4,1,5,nt,-12,-2
Cc1cc(C(=O)COc2ccc(C#N)cc2)c(C)n1C1CC1,-18,-27,3,64*,-10,-1
COc1ccc(NC(=O)c2cc(C3CC3)on2)c(OC)c1,-9,-2,nt,-73,-102,8.2*
COc1cc(-c2noc(C)c2/C=C/c2ccc(C(=O)O)cc2)cc(OC)c1OC,4,11,nt,nt,1,-5
O=C(CCCNS(=O)(=O)c1cccs1)N1CCN(c2cccc(Cl)c2)CC1,-1,nt,-6,71*,25,nt
C[C@@H]1CN([C@H](C)CO)S(=O)(=O)c2ccc(C#Cc3ccncc3)cc2O[C@H]1CN(C)S(=O)(=O)c1ccccc1,-3,28,nt,20[16.7 µM],nt,0
CC(C)(C)OC(=O)N(CCc1ccccc1)Cc1cccc(OCc2cccc(NC(=O)c3ccccc3)c2)c1,-3,-6,6,66*,3,4
Nc1nc2nc(-c3cccs3)cc(C(F)(F)F)n2n1,nt,-9,22,-9,0,6
Cc1cc(C)nc(N2CCCC(C(=O)NCc3ccccc3)C2)n1 (stereo unspecified),0,nt,nt,-149,4,nt
O=C(Cc1ccc(Cl)cc1)OCC(=O)c1ccc[nH]1,5,3,-2,nt,-13,23*
CN(C)CCNc1ncnc2c1sc1nc(-c3ccccc3)c3c(c12)CCCC3,18,45,193*,2,64*,-6
OCCCn1c(C2CCCN2c2nc(-c3ccc(F)cc3)cs2)nc2cc(C(F)(F)F)ccc21 (stereo unspecified),nt,8,-11,16,23,2
Cc1ccc(S(=O)(=O)N(C)C[C@@H]2Oc3cc(C4=CCCC4)ccc3S(=O)(=O)N([C@@H](C)CO)C[C@H]2C)cc1,-2,10,9,58*[16.7 µM],71*,5
CCCCc1nnc2c(N(C)S(=O)(=O)c3ccc(C)cc3)nc3ccccc3n12,-8,14,16,10,15,1
Cc1ccc(-c2ccc3c(c2)O[C@@H](CN(C)Cc2ccccn2)[C@@H](C)CN([C@@H](C)CO)S3(=O)=O)cc1,15,11,-32,14[16.7 µM],nt,3
CCN1CCN(S(=O)(=O)c2cc(OCC(=O)NC3CCCCC3)c(C)cc2Cl)CC1,-5,nt,-13,-25,6,nt
O=C(COC(=O)Cc1ccsc1)NCc1ccccc1,nt,nt,-12,-13,21,nt
CCN1CCN(Cc2ccc(NC(=O)c3cc(NC(=O)c4cc5cccc(OC)c5o4)cc(OC)c3)cc2C(F)(F)F)CC1,-34,53*!,12,23,90*!,-1
SMILES,PGC1a acetyl inh,EWS-Fli block,GSIS activator,HIV Env fusion,PAX8 reporter,CFTR F508del cor
Cn1c(N)c(C(c2ccccc2)c2c(N)n(C)c(=O)n(C)c2=O)c(=O)n(C)c1=O,nt,nt,41*,nt,nt,nt
C=CCN1C(=O)[C@]2(O[C@H](CCO)[C@@H]([Si](C)(C)c3ccc(OC)cc3)[C@@H]2C)c2ccccc21,-40,1,nt,40[16.7 µM],94*,-4
COc1ccc(C[C@H]2CCn3cc(nn3)COCCNC2=O)cc1,nt,nt,9,nt,nt,nt
C[C@@H]1CCCCO[C@H](CN(C)Cc2ccc(C(F)(F)F)cc2)[C@H](C)CN([C@@H](C)CO)C(=O)c2cc(NC(=O)Cc3ccccc3)ccc2O1,-5,14,-9,-98,65*!,1
CC1(C)C(=O)Nc2ccccc2N1C(=O)COC(=O)c1cccnc1,3,4,11,64*,4,0
COc1ccc(/C=N/NC(=O)c2cc3cc(OC)c(OC)cc3[nH]2)cc1,-8,12,-5,-7,18,nt
O=C(Nc1cccc(N2C(=O)C=CC2=O)c1)c1cccs1,-20,28,13,8,66*,-5
O=C(Nc1cccc(F)c1)N1CCCCN2[C@@H](CO)[C@H](c3ccc(C#CC4CC4)cc3)[C@@H]2C1,-14,20,-30,nt,-5,8.6*
CCCNC(=O)N1CC2(CN(CC3CCOCC3)C2)c2c([nH]c3cc(OC)ccc23)[C@H]1CO,9,5,5,nt,nt,-3
C[C@H]1CN([C@@H](C)CO)S(=O)(=O)c2ccc(C#Cc3ccccc3F)cc2O[C@H]1CN(C)C,2,1,1,-10[16.7 µM],nt,-2
O=C(CSCC(=O)Nc1cccc2ccccc12)Nc1cccc2ccccc12,-3,15,25,71*,24,0
C[C@H](CO)N1C[C@H](C)[C@H](CN(C)C(=O)CCCN(C)C)OCCCC[C@H](C)Oc2ccc(NC(=O)c3ccccc3)cc2C1=O,5,-5,15,0[16.7 µM],-10,0
COc1ccc(OC)c(C2CC(c3ccccc3)=NN2C(=S)Nc2ccccc2)c1 (stereo unspecified),nt,52*,-8,-9,15,11*
O=C(CN1CCOCC1)NCC[C@H]1CC[C@@H](NC(=O)Nc2ccc(Cl)cc2)[C@H](CO)O1,4,0,4,-12[16.7 µM],4,2
C[C@@H]1CN([C@@H](C)CO)C(=O)Cc2cc(NC(=O)Nc3ccc(C(F)(F)F)cc3)ccc2O[C@@H]1CN(C)Cc1ccc(Oc2ccccc2)cc1,-6,11,8,5[16.7 µM],?,4
C=C[C@@H](C)N(Cc1ccc(OC)cc1)S(=O)(=O)N(Cc1ccccc1)[C@H](C=C)C(C)C,-8,11,-35,89*,8,2
